In the supplement of paper PMC10681739:

The sequences below were run against T1, ETS1 (UniProt P14921) (assay: ETS1 binding intensity (PBM fluorescence), ETS1 alone (arbitrary fluorescence units); higher = stronger binding). Settings: ETS1 concentration 1 nM; RUNX1 concentration 0 nM.
T1 sequence: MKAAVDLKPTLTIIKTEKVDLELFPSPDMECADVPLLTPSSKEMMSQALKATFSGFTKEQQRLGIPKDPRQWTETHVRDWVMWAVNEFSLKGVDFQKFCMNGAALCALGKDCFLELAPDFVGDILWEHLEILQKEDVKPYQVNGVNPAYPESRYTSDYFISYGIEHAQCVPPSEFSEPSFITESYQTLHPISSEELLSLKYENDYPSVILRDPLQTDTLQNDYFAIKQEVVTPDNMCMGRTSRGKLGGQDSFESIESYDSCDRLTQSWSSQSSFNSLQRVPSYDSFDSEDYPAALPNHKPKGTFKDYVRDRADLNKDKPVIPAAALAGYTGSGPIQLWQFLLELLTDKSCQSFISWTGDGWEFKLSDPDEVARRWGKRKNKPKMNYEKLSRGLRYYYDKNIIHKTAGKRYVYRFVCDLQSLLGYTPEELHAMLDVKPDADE

Sequence | ETS1 binding intensity
GGGAGGAAGTGTGAAGGGACTTTTGTGGTGAGTGAT | 549
TGTGCTTTGTAGTGAGGATGTGGGTGCCTGCCTCAC | 797
CCGCCCTCCACCGAGTTCCGGCCACAGAGCGGGCCC | 536
TCCAGGATGTGCTGAACCTCCAGAAACCACCGGCTT | 436
GACCTGACAACATCCTGGCGCAGTGGGTTGGCCCTG | 496
GGTTGTGGAGTAGGATGTGGTGTCTAGCTTTCAGCA | 588
CTCTGAAGGAAGTGATGTTAGACGGCTGTGGGTGGT | 545
TGGGAAGGGTGAGGAGGAAGCGGTGGCCTTGCTCTG | 604
ATGACTCATTTCCTCACTCTCTACTCCCACAGAACC | 606
CAGCCAGCCAGGAAGCAGGGGCTGCGGGGCTGACAG | 691
TTCATCTACTTCCCGCCACACCCACAGAGAAGCCCA | 469
GAGGAAAAAGGAAACAGAAACTCCGCAACTTGCGCC | 503
AGCGGTGTTTCAGGATGTGAGGGCCCGCAGGAGCCG | 666
AGGAGAGGATGTTGCTTGAAGGTGTGGTCTCCTCCA | 549
ATACATACAGGATGACATTTGTCCTGTGGGCACCAG | 495
GCTGTAGGAAATGTTATTCGCCGCGGTCAGGACAGG | 546
TGGAATTGAAAGGAAGCTGGCGCCACCGCAGAGGAC | 658
GAGGTTGGGAAGTTCTTCCTTTGGTCTGACCACAGT | 453
GTCTTCACATGTAGGGGAAGTGGGTTAGCGTAGGAG | 951
CCAAAAAGGAAGGAAACCAGAAAGCCACAGAATGGT | 487

Sequence | ETS1 binding intensity
CCCCTTCATCCGCCTCTCTCTCACCGCGCCGCTCCC | 449
GGCGCCTCTTTCCGCCCCCGCCCACAATCGAGCGCA | 535
ACAGATGGTCCGGAACTTCAGAAAACCACTCATTGT | 583
GCGATACGAGACTTCCTGCGGGCTCGTGACATCAGC | 518
GGTCCAGGAAGACGTCAAGGGCTTGGTTTTGTAAAC | 505
AGCACCCCACATCCTGCACCCCACAACCCAGATCCC | 510
GAGCAGCGGGAGGAAGCTGCGGCGCGCAGAGCAGAG | 534
GGCAGGAGCTTCCGGCTCAGCCCTGCGGCCTGTGCC | 498
CCGCCCACTTCCGTGTGGCCGCCGATTGGTTTTGCC | 491
TAAACGTCAGCTTCCTTTGTGGCTTACCCTCCCGCC | 495
GCTTAGGCTCTTTCCTGTGTGGTGAGCACTAACCTC | 488
AATGGCGGGAAGTAAGAGGAATGTGGGCCTGACTGC | 499
ATCAAAGAACGGATATTGCTGTGACACCGCGGGGAC | 1380
GCAGGAAATGACGTCAGACCTCACTGCGGGTCTGAG | 853
GCGCCATTTCCGCTGCGCAAGGCACCACAGGCCCTG | 1140
TGAAGGAGCGGAAGGGTTGCTTGCAGACCGCACGGT | 574
CTTGCTCCCCACTTCCTACCACATTCAATGCCCGGA | 523
TTCTTAGCAGAGGAAGCTGTTTGCGGGGAAAAAGGG | 1120
CCCTCTGAGACAGGATTTGCTTCCCACACAAGGCTA | 495
TGAATATTCTTCCGCACGTACCCACATGGCTCACTT | 486
